# Results: PubChem BioAssay (Tox21)
# Values joined by “and” are separate entries in the source; they are usually repeats but may differ in a detail not shown here. Equal entries are not always repeated. Results filed as inconclusive are left out. Active and inactive are the calls of the source. Calls follow the shape of the dose curve; as a rule, active = well fitted cell-killing curve with a large enough effect in the repeat runs; inconclusive = weak or mixed curves, or effect the other way; inactive = flat fitted curve, though single readings scatter.
# Assay: qHTS assay to identify small molecule agonists of the estrogen receptor beta (ER-beta) signaling pathway - cell viability counter screen (AID 1259380); also: nearly all actives have a fitted effect of over 30% in size
# Conditions: ER-beta-bla HEK293T viability, CellTiter-Glo luminescence, 16 h; series mostly up to 92.4 µM; activity change, negative = cytotoxicity: at the top concentration
# Text: National Center for Advancing Translational Sciences [NCATS]
# NIH Chemical Genomics Center [NCGC]
# U.S. Environmental Protection Agency [EPA]
# National Institutes of Environmental Health Sciences [NIEHS]
# National Toxicology Program [NTP]
# U.S. Food and Drug Administration [FDA]
# Estrogen receptor (ER), a nuclear hormone receptor, plays an important role in development, metabolic homeostasis and reproduction. Two subtypes of ER, ER-alpha and ER-beta, have similar expression patterns with some uniqueness in both types. Endocrine disrupting chemicals (EDCs) and their interactions with steroid hormone receptors like ER causes disruption of normal endocrine function. To identify the compounds that activate ER signaling, an ER beta-UAS-bla GripTite cell line (Life Technologies, Madison, WI, USA) containing a beta-lactamase reporter gene under the control of an UAS response element was used to screen Tox21 10K compound library. The cytotoxicity of the Tox21 compound library against the ER-beta-bla cell line was tested in parallel by measuring the cell viability using CellTiter-Glo assay in the same wells.
# Tox21 Assay Protocol Summary:
# ER-beta-UAS-bla HEK293T cells were dispensed at 2,000 cells/5 uL of assay medium containing 2% charcoal stripped FBS per well into black wall/clear-bottom 1536-well plates using a Multidrop Combi (ThermoFisher Scientific, Waltham, MA) dispenser. After the assay plates were incubated at a 37C and 5% CO2 for 6 hr, 23 nL of compounds dissolved in DMSO, positive controls or DMSO only was transferred to the assay plate by a Pintool station (Kalypsys, San Diego, CA). The plates were incubated at 37C and 5% CO2 for 16 hr. Then 1 uL of LiveBLAzerTM B/G FRET substrate was added using a BioRAPTR FRD (Flying Reagent Dispenser, Aurora Discovery, San Diego, CA) and then the plates were incubated at room temperature for 2 hours, and fluorescence intensity was measured by an Envision plate reader (PerkinElmer, Shelton, CT). For cell viability readout that measures cytotoxicity, 4 uL/well of CellTiter-Glo reagent was added into the assay plates using a FRD. After 30 min incubation at room temperature, the luminescence intensity in the plates was measured using a ViewLux (PerkinElmer) plate reader.
# % is scaled to controls: 0 for no effect and ±100 for the full control effect; potency is read from the fitted curve at half-maximal effect.
Compound,Potency,"activity change, negative = cytotoxicity"
CC(C)(O)c1cnn2c(-c3ccc(F)c(-c4c(F)cccc4C#N)c3)cnc2n1,27.3 µM (active),
C1CCC2CCCCC2C1 (stereo not given),,-0.592% (inactive)
CN(C)C1CSSSC1,,-1.1% (inactive)
O=[N+]([O-])c1cc([N+](=O)[O-])c2ccccc2c1,,-7.5% (inactive)
Cc1cc(C)cc(OP(=O)(Oc2cc(C)cc(C)c2)Oc2cc(C)cc(C)c2)c1,,-3.42% (inactive)
CCc1ccccc1C,,2.76% (inactive)
CCC(C)(C)C(=O)OC1=C(c2ccc(Cl)cc2Cl)C(=O)OC12CCCCC2,,-5.96% (inactive)
C[C@H]1CC[C@@H]2[C@@H](C)[C@H]3[C@H](C[C@H]4[C@@H]5CC=C6CC(O[C@@H]7O[C@H](CO)[C@H](O)[C@H](O[C@@H]8O[C@H](CO)[C@@H](O)[C@H](O)[C@H]8O)[C@H]7O[C@H]7O[C@@H](C)[C@H](O)[C@@H](O)[C@H]7O)CC[C@]6(C)[C@H]5CC[C@]34C)N2C1 (stereo not given in full),15.8 µM (active),
CN(C)C(=S)S,5.56 µM (active) and 1.21 µM (active) and 12.2 µM (active),
C[C@H]1O[C@@H](O[C@H]2[C@@H](O)C[C@H](O[C@H]3[C@@H](O)C[C@H](O[C@H]4CC[C@@]5(C)[C@H](CC[C@@H]6[C@@H]5CC[C@]5(C)[C@@H](C7=CC(=O)OC7)CC[C@]65O)C4)O[C@@H]3C)O[C@@H]2C)C[C@H](O)[C@@H]1O,43.5 nM (active) and 47.3 nM (active),
CCOC(=O)c1ccccc1S(=O)(=O)NC(=O)Nc1nc(Cl)cc(OC)n1,,0.126% (inactive)
COS(=O)(=O)c1ccc(C)cc1,,0.127% (inactive)
C[C@]12CC[C@H](O)C[C@H]1CC[C@@H]1[C@@H]2C[C@@H](O)[C@]2(C)[C@@H](C3=CC(=O)OC3)CC[C@]12O,1.09 µM (active),
CC(C)OS(C)(=O)=O,,-6.97% (inactive)
S=C=Nc1cccc2ccccc12,60.5 µM (active),
CC1(C)CN=C(NN=C(/C=C/c2ccc(C(F)(F)F)cc2)/C=C/c2ccc(C(F)(F)F)cc2)NC1,19.3 µM (active),
COc1cc(N)c(Cl)cc1C(=O)NC1CN2CCC1CC2 (stereo not given),,-0.484% [at 42.5 µM] (inactive)
c1ccc(OCC2CO2)cc1 (stereo not given),,-2.04% (inactive)
CC(C)CBr,,2.25% (inactive)
N#Cc1ccc(O)cc1,,-2.53% (inactive)

Compound,Potency,"activity change, negative = cytotoxicity"
Fc1cccc(Cl)c1CCl,,11.6% (inactive)
COc1ccc(OC)c(CC(C)N)c1 (stereo not given),,-1.9% (inactive)
BrC(Br)Br,,9.33% (inactive)
CC(=O)[O-].CC(=O)[O-].O.O.[Cd+2],60.3 µM (active),
COCC(=O)N(c1c(C)cccc1C)[C@H](C)C(=O)OC,,3.57% (inactive)
Oc1ccc(C2(c3ccc(O)cc3)CCCCC2)cc1,57.9 µM (active),
C[C@@H]1CC[C@@]2(OC1)O[C@H]1[C@@H](O)[C@H]3[C@@H]4CC[C@H]5C[C@@H](O[C@@H]6O[C@H](CO)[C@H](O[C@@H]7O[C@H](CO)[C@@H](O)[C@H](O[C@@H]8OC[C@@H](O)[C@H](O)[C@H]8O)[C@H]7O[C@@H]7O[C@H](CO)[C@@H](O)[C@H](O[C@@H]8O[C@H](CO)[C@@H](O)[C@H](O)[C@H]8O)[C@H]7O)[C@H](O)[C@H]6O)[C@H](O)C[C@]5(C)[C@H]4CC[C@]3(C)[C@H]1[C@@H]2C,9.16 µM (active),
Clc1ccc(CCC(Cn2ccnc2)Sc2c(Cl)cccc2Cl)cc1 (stereo not given),29.8 µM (active),
Cc1cc(SCc2sc(-c3ccc(C(F)(F)F)c(F)c3)nc2C)ccc1OCC(=O)O,15.4 µM (active),
O=c1[nH]c2ccccc2n1CCCN1CCC(n2c(=O)[nH]c3cc(Cl)ccc32)CC1,9.44 µM (active),
S=C(SSC(=S)N1CCCCC1)N1CCCCC1,0.188 µM (active),
Cc1ccc(OP(=O)(Oc2ccccc2)Oc2ccccc2)cc1,31.1 µM (active),
CN(C)CCc1c[nH]c2ccc(O)cc12,,5.69% (inactive)
Clc1ccc(C(c2ccccc2Cl)C(Cl)(Cl)Cl)cc1 (stereo not given),48.9 µM (active),
Cc1c(Cl)c(=O)oc2cc(OP(=O)(OCCCl)OCCCl)ccc12,,-12.7% [at 42.5 µM] (inactive)
OC(Cc1ccccc1Cl)(Cn1cncn1)C1(Cl)CC1 (stereo not given),,-8% (inactive)
CC(C)OC(=S)S,,-25.2% (inactive)
CCC(C)c1cc([N+](=O)[O-])cc([N+](=O)[O-])c1OC(=O)C=C(C)C (stereo not given),,3.05% (inactive)
CC(C)(COCC1CO1)COCC1CO1 (stereo not given),,-4.38% (inactive)
COc1cc(C=O)cc2c1[C@H](COC(N)=O)[C@]1(OC(C)=O)ON2C[C@H]2[C@@H]1N2C(C)=O,,-3.47% (inactive)
